Our source for the z-score values is PubChem BioAssay.

Active and inactive are the calls of the source.

A short description of assay [1]: compound effects on lung adenocarcinoma cell viability – A549, calcein-AM fluorescence, 48 h, basal, profiling panel (AID 1162). As to conditions: higher = more signal.
Assay [2] in a line: compound effects on differentiated 3T3-L1 adipocyte viability – cell-based, 3T3-L1 adipocytes, calcein-AM fluorescence, 48 h, basal, profiling panel (AID 1163). As to conditions: 3T3-L1 adipocytes viability, higher = more signal.
The nature of assay [3]: compound effects on hepatocellular carcinoma cell viability – HepG2, calcein-AM fluorescence, 48 h, basal, profiling panel (AID 1164). As to conditions: higher = more signal.
A short description of assay [4]: compound effects on multiple myeloma cell viability – MM1S, calcein-AM fluorescence, 48 h, basal, profiling panel (AID 1165). As to conditions: higher = more signal.
Assay [5] can be described thus: calcein-AM signal in unstimulated myeloma cells – cell-based, calcein-AM fluorescence, 48 h, PK04 Diversity Set, profiling panel (AID 1166).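 Note: cells grown under basal conditions without added stimulus.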 As to conditions: RPMI8226 myeloma viability, higher = more signal.
Assay [6] can be described thus: JC-1 mitochondrial signal, unstimulated HepG2 cells – cell-based, JC-1 fluorescence, 24 h, 100 nL compound, profiling panel (AID 1167). As to conditions: HepG2 mitochondrial potential, higher = more signal.
A short description of assay [7]: JC-1 mitochondrial signal, unstimulated adipocytes – cell-based, JC-1 fluorescence, 3T3-L1 adipocytes, 24 h, 100 nL compound, profiling panel (AID 1168). As to conditions: JC-1 mitochondrial fluorescence, higher = more signal, called active from +8 up or from −8 down.
Assay [8] is described as follows: JC-1 mitochondrial signal, unstimulated myeloma cells – cell-based, JC-1 fluorescence, RPMI8226, 24 h, 100 nL compound, profiling panel (AID 1169). As to conditions: JC-1 mitochondrial potential fluorescence, higher = more signal.
A short description of assay [9]: JC-1 mitochondrial signal, unstimulated MM1S myeloma – cell-based, JC-1 fluorescence, 24 h, 100 nL compound, profiling panel (AID 1170). As to conditions: MM1S mitochondrial potential, higher = more signal.
Assay [10] in a line: resazurin metabolic signal in A549 cells – cell-based, resazurin fluorescence, 24 h, PK04 Diversity Set, profiling panel (AID 1171). As to conditions: A549 viability, higher = more signal, called active from +8 up or from −8 down. In general terms: Alamar Blue is a resazurin reagent that responds to reducing activity.
Note: test concentration not given here.

On to `C/C=C/[C@@H](CCn1cc([C@H](O)c2ccccc2)nn1)[Si](C)(C)c1ccc(OC)cc1`, for which the z-score in assay [1] was -0.536; in assay [2], 0.485; in [3] it was -0.713; in assay [4] it was -2.9; in assay [5] it was -3.1; in [6], -1.13. Also, the z-score in assay [7] is -0.255 (inactive); in assay [8], -0.268; in assay [9], -0.462; in [10], 0.372 (inactive).

`C=C(/C(=C/C[C@@H](OC(C)=O)c1ccccc1OCCO)c1cnc2ccccc2c1)C(C)C`: the z-score in [1] is -0.0635; in [2] it was 2.39; in [3] it was -0.795; in assay [4], -2.36; in assay [5] it was -1.45; in assay [6], 0.517. Moreover, the z-score in assay [7] is -1.27 (inactive); in assay [8] it was -0.0844; in assay [9], 1.74; in assay [10], -0.945 (inactive).

Turning to `COC(=O)C(CC#Cc1ccc2c(c1)[C@]1(C(=O)N2)[C@H](C(=O)N2CCc3cc(OC)c(OC)cc3C2)[C@H]2C(=O)O[C@H](c3ccccc3)[C@H](c3ccccc3)N2[C@@H]1c1ccc(OCCO)cc1)C(=O)OC`, the z-score is 0.968 in assay [1]; -0.204 in [2]; 1.63 in [3]; 0.783 in [4]; 0.678 in assay [5]; -2.03 in assay [6]. The z-score is 0.375 (inactive) in assay [7], -0.678 in assay [8], -1.49 in [9] and 0.21 (inactive) in assay [10].

`COCCOC(=O)N1C(=O)[C@@]2(c3cc(C#Cc4ccc(OC)cc4)ccc31)[C@H](C(N)=O)[C@H]1C(=O)O[C@H](c3ccccc3)[C@H](c3ccccc3)N1[C@@H]2c1ccc(OCCO)cc1`: the z-score in assay [1] is -1.42; in assay [2], 0.879; in [3], -0.656; in assay [4] it was -1.79; in assay [5] it was -2.31; in [6] it was -1.59. Also, the z-score was 2.52 (inactive) in [7], -0.57 in assay [8], -1.39 in assay [9] and 0.676 (inactive) in assay [10].

Take `Cc1ccc(-c2cccc(=O)o2)cc1`: the z-score in assay [1] is -0.104; in assay [2], 0.796; in assay [3], -0.117; in [4], 0.0881; in [5] it was -0.774; in [6] it was -1.35. For the same molecule, the z-score is -0.263 (inactive) in assay [7], -0.177 in assay [8], -0.299 in assay [9] and -0.0164 (inactive) in assay [10].

On to `COc1ccc([Si](C)(C)[C@@H]2[C@@H](CC(=O)N(CCO)Cc3ccccc3)O[C@]3(C(=O)N(Cc4ccc(N5CCOC5=O)cc4)c4ccccc43)[C@H]2C)cc1`, for which the z-score in [1] is -0.65; in [2], 0.603; in assay [3], -1.94; in assay [4], -2.35; in [5], -4.21; in assay [6], -0.0678. For the same molecule, the z-score in assay [7] is 1.19 (inactive); in [8], -1.01; in assay [9], -1.29; in assay [10], -1.61 (inactive).

In the case of `O=C1c2ccccc2[C@](Cc2ccccc2I)(C(=O)NCC(F)(F)F)[C@H](c2ccc(CO)cc2)N1Cc1ccccc1`, the z-score in assay [1] is 0.535; in [2], 0.489; in assay [3], 0.43; in assay [4], -0.441; in [5] it was -1.67; in assay [6], -0.0706. Further, the z-score in assay [7] is -0.0813 (inactive); in [8], -0.332; in assay [9], -0.645; in assay [10], 1.1 (inactive).

For `C=CCOC(=O)[C@@H]1[C@H]2C(=O)O[C@H](c3ccccc3)[C@H](c3ccccc3)N2[C@H](c2ccc(OCCOC(=O)[C@@H]3C[C@@H]4C(=O)N[C@@H](CCCCNC(C)=O)C(=O)N4[C@@H]3c3ccc(O)cc3)cc2)[C@@]12C(=O)Nc1ccc(I)cc12`, the z-score in assay [1] is 0.32; in [2] it was -0.571; in [3], -0.179; in assay [4] it was -0.154; in [5] it was 0.165; in assay [6], -0.396. The z-score in assay [7] is 1.21 (inactive); in [8] it was -0.482; in [9] it was -1.14; in assay [10], 0.873 (inactive).

Consider `CC(C)N1C(=O)c2ccccc2[C@](C)(C(=O)O)[C@@H]1c1ccc(CO)cc1`, for which the z-score was -0.786 in assay [1]; 0.0073 in assay [2]; -0.876 in assay [3]; 0.0364 in assay [4]; 0.0868 in assay [5]; 0.0703 in assay [6]. Also, the z-score in [7] is 0.597 (inactive); in assay [8], 0.663; in assay [9], -0.188; in assay [10] it was 0.069 (inactive).

Regarding `COCCOC(=O)N1C(=O)[C@@]2(c3cc(C#CCCO)ccc31)[C@H](C(=O)N1CCc3cc(OC)c(OC)cc3C1)[C@H]1C(=O)O[C@H](c3ccccc3)[C@H](c3ccccc3)N1[C@@H]2c1ccc(OCCO)cc1`, the z-score in assay [1] is 1.31; in assay [2] it was 1.05; in assay [3] it was 1.15; in assay [4], 0.214; in assay [5], 1.23; in [6], -0.495. Further, the z-score is 1.21 (inactive) in assay [7], -0.532 in assay [8], -0.901 in assay [9] and 0.86 (inactive) in [10].
